Measurements as given in PubChem BioAssay.
Activity calls are given as the source filed them. Unless noted, no rule for the calls is given here.

Tests used:
[1] = A549 cell viability effects, profiling panel, calcein-AM fluorescence, 48 h, basal (AID 1162); settings: higher = more signal; also: test concentration not given here
[2] = adipocyte viability effects, profiling panel, cell-based, 3T3-L1 adipocytes, calcein-AM fluorescence, 48 h, basal (AID 1163); settings: 3T3-L1 adipocytes viability, higher = more signal; also: test concentration not given here
[3] = HepG2 cell viability effects, profiling panel, calcein-AM fluorescence, 48 h, basal (AID 1164); settings: higher = more signal; also: test concentration not given here
[4] = MM1S cell viability effects, profiling panel, calcein-AM fluorescence, 48 h, basal (AID 1165); settings: higher = more signal;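 also: viability of MM1S multiple myeloma cells under basal unstimulated conditions; test concentration not given here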
[5] = basal RPMI8226 viability, no added stimulus, profiling panel, cell-based, calcein-AM fluorescence, 48 h, PK04 Diversity Set (AID 1166); settings: RPMI8226 myeloma viability, higher = more signal;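 also: cells grown under basal conditions without added stimulus; test concentration not given here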
[6] = basal HepG2 mitochondrial membrane potential changes, profiling panel, cell-based, JC-1 fluorescence, 24 h, 100 nL compound (AID 1167); settings: higher = more signal; also: test concentration not given here
[7] = basal 3T3-L1 adipocyte mitochondrial potential changes, profiling panel, cell-based, JC-1 fluorescence, 3T3-L1 adipocytes, 24 h, 100 nL compound (AID 1168); settings: JC-1 mitochondrial fluorescence, higher = more signal, called active from +8 up or from −8 down; also: test concentration not given here
[8] = basal RPMI8226 mitochondrial membrane potential changes, profiling panel, cell-based, JC-1 fluorescence, 24 h, 100 nL compound (AID 1169); settings: RPMI8226 myeloma, JC-1 mitochondrial potential fluorescence, higher = more signal; also: test concentration not given here
[9] = basal MM1S mitochondrial membrane potential changes, profiling panel, cell-based, JC-1 fluorescence, 24 h, 100 nL compound (AID 1170); settings: higher = more signal; also: test concentration not given here
[10] = A549 lung cancer cell viability effects, profiling panel, resazurin fluorescence, 24 h, PK04 Diversity Set (AID 1171); settings: higher = more signal, called active from +8 up or from −8 down; also: test concentration not given here
[11] = HepG2 liver cancer cell viability effects, profiling panel, resazurin fluorescence, 24 h, PK04 Diversity Set (AID 1172); settings: higher = more signal; also: test concentration not given here
[12] = basal S. cerevisiae growth modulation, no modifier, primary screen, OD600, strain BY4716, 24 h, basal condition (AID 1173); settings: OD600, 24 h, higher = more signal, called active from +8 up or from −8 down
[13] = MM1S myeloma cell viability, profiling panel, resazurin fluorescence, basal, 24 h, PK04 Diversity Set (AID 1174); settings: higher = more signal, called active from +8 up or from −8 down;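 also: MM1S multiple myeloma cell line; test concentration not given here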
[14] = biological target: Dihydroorotate dehydrogenase (quinone), mitochondrial (Plasmodium falciparum (isolate 3D7)) (UniProt Q08210); assay: PfDHODH enzyme inhibitors, primary screen, biochemical, C-terminal His tag, absorbance 600 nm (AID 1175); settings: DCIP absorbance 600 nm, higher = more signal, called active from +8 up or from −8 down;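 also: recombinant parasite enzyme with a five histidine tag at its C terminus; test concentration not given here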
[15] = P. aeruginosa biofilm formation inhibitors, primary screen, strain PAO1, LB-PBS medium, absorbance 600 nm (AID 1176); also: test concentration not given here; settings: P. aeruginosa PAO1 growth/biofilm, A600, 12 h; higher = more signal
[16] = S. cerevisiae RM11-1a growth modifiers, primary screen, strain RM11-1a, OD600, basal, 24 h (AID 1177); settings: OD600, 24 h, higher = more signal, called active from +8 up or from −8 down;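 also: cultures grown under basal conditions with no added stressor; test concentration not given here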
[17] = E. coli acrAB mutant growth effects, primary screen, E. coli filamentation inducers, strain DRC39, OD650, 24 h (AID 1178); settings: higher = more signal, called active from +8 up or from −8 down;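 also: growth measured as culture turbidity by optical density at 650 nm; test concentration not given here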
[18] = E. coli acrAB mutant growth effects, primary screen, E. coli filamentation inducers, strain DRC39, OD650, 48 h (AID 1179);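 also: screen aims at cell division blockers that make cells filament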; settings: E. coli DRC39 delta-acrAB growth, higher = more signal, called active from +8 up or from −8 down
[19] = RPMI8226 myeloma cell viability, profiling panel, resazurin fluorescence, basal, 24 h, PK04 Diversity Set (AID 1180); settings: higher = more signal;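 also: RPMI8826 multiple myeloma cell line at 5000 cells per well; test concentration not given here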
[20] = biological target: E3 ubiquitin-protein ligase XIAP (Homo sapiens) (UniProt P98170); assay: XIAP binders, primary screen, biophysical, small-molecule microarray, fluorescence 635 nm (AID 1181); settings: small-molecule microarray binding, higher = more signal;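 also: score merges 667 nm emission and signal to noise over triplicate slides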
Chain of E3 ubiquitin-protein ligase XIAP (Homo sapiens) (P98170 whole entry, looked up): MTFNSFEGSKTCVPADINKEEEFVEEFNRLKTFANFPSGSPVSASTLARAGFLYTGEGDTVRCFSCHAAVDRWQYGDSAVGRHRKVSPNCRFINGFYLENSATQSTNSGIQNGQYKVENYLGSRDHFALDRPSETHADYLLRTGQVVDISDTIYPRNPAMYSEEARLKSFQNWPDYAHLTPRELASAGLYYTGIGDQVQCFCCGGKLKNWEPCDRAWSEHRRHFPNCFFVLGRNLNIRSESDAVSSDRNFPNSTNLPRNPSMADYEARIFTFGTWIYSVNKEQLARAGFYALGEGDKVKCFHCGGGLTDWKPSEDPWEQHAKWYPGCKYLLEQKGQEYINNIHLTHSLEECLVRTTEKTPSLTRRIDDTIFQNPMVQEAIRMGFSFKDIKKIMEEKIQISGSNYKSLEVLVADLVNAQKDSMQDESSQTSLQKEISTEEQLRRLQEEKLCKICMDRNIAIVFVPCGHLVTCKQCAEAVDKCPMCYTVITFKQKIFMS

Chain of Dihydroorotate dehydrogenase (quinone), mitochondrial (Plasmodium falciparum (isolate 3D7)) (Q08210 whole entry, looked up): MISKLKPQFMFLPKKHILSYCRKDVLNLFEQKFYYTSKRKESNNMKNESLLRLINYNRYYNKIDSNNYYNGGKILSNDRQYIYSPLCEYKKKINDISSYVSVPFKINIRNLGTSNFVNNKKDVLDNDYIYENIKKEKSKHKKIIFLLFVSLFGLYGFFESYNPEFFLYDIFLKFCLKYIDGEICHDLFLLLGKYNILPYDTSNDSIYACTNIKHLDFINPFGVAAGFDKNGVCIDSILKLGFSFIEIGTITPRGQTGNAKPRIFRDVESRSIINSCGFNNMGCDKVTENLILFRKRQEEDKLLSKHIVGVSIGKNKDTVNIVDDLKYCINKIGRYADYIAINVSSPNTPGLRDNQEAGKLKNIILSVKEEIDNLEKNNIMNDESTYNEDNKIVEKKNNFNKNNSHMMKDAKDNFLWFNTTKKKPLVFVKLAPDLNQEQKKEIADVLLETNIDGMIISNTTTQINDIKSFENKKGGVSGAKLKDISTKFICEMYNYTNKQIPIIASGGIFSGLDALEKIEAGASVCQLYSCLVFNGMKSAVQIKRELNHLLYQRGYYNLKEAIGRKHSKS

| Structure (SMILES) | z-score [1] | z-score [2] | z-score [3] | z-score [4] | z-score [5] | z-score [6] | z-score [7] | z-score [8] | z-score [9] | z-score [10] | z-score [11] | z-score [12] | z-score [13] | composite z-score [14] | z-score [15] | z-score [16] | z-score [17] | z-score [18] | z-score [19] | composite z-score [20] |
| --- | --- | --- | --- | --- | --- | --- | --- | --- | --- | --- | --- | --- | --- | --- | --- | --- | --- | --- | --- | --- |
| CCOC(=O)C[C@H]1[C@H](OC(=O)c2ccc(-c3ccccc3)cc2)[C@@H](NC(=O)CC(C)C)c2cc(OCCCO)ccc2N1C(=O)c1ccccc1 | -0.426 | -0.257 | -0.0915 | -1.17 | -0.672 | 1.32 | -0.679 (inactive) | 0.983 | 0.33 | -0.719 (inactive) | -0.6 | 1.28 (inactive) | -0.281 (inactive) | 0.88 (inactive) | 0.951 (inactive) | 0.964 (inactive) | -0.635 (inactive) | -0.776 (inactive) | -0.157 | -0.0559 |
| CCOC(=O)C1=CCN(S(=O)(=O)c2ccc(C)cc2)C1c1ccccc1 (stereo not given) | -0.973 | -0.205 | -0.535 | -0.455 | -1.21 | -1.62 | -0.804 (inactive) | 0.443 | -0.583 | 0.739 (inactive) | -0.17 | 0.218 (inactive) | -0.612 (inactive) | -0.551 (inactive) | 0.449 (inactive) | 0.58 (inactive) | -0.564 (inactive) | -0.359 (inactive) | -1.01 | -0.0957 |
| O=C1C2C=CC(C(O)c3cc(C(F)(F)F)cc(C(F)(F)F)c3)N(Nc3ccccc3F)C2C(=O)N1c1ccccc1 (stereo not given) | -1.28 | -0.599 | -3.36 | -3.6 | -4.08 | -3.93 | 0.0394 (inactive) | -1.11 | -0.964 | -0.648 (inactive) | -2.18 | -1.47 (inactive) | -1.09 (inactive) | -0.232 (inactive) | 1.11 (inactive) | 0.332 (inactive) | -2.31 (inactive) | -0.711 (inactive) | -3.04 | 0.0264 |
| COC(=O)[C@@]1(Cc2ccc(F)cc2)[C@H]2c3cc(C(=O)N(C)C)n(Cc4ccc(O)c(OC)c4)c3C[C@H]2CN1C(=O)c1ccccc1 | 0.511 | 0.997 | -0.269 | -0.0229 | -1.92 | 0.766 | -0.475 (inactive) | -0.379 | -1.63 | -0.88 (inactive) | -0.338 | 1.15 (inactive) | 0.0463 (inactive) | -0.764 (inactive) | 1.72 (inactive) | 0.301 (inactive) | 0.373 (inactive) | -1.35 (inactive) | -0.997 | 0.0812 |
| O=C1N(CCS(=O)(=O)c2ccccc2)Cc2ccccc2[C@@H]2OC(c3ccc(OCCCO)cc3)=N[C@]12CCS(=O)(=O)c1ccccc1 | 1.35 | 0.859 | 0.345 | -0.635 | -1 | -1.65 | 1.72 (inactive) | -0.933 | -1.01 | 0.409 (inactive) | 0.638 | 1.6 (inactive) | 0.298 (inactive) | 0.324 (inactive) | 1.71 (inactive) | 2.85 (inactive) | 0.958 (inactive) | 0.31 (inactive) | -0.458 | -0.0062 |
| O=C(NCCN1CCOCC1)[C@@H]1c2ccccc2C(=O)N(Cc2ccccc2)[C@H]1c1ccc(CO)cc1 | 0.178 | -0.323 | 0.225 | -0.593 | 0.137 | 2.07 | 0.422 (inactive) | -0.78 | -0.218 | 1.59 (inactive) | 1.15 | 0.476 (inactive) | 0.802 (inactive) | -0.547 (inactive) | -0.838 (inactive) | 0.496 (inactive) | 0.0077 (inactive) | 0.76 (inactive) | 0.822 | -0.0228 |
| COc1cc2c(cc1O)C(c1cccs1)N(Cc1sc3ccccc3c1Cl)CC2 (stereo not given) | -3.77 | 0.623 | -4.6 | -3.27 | -4.2 | -3.1 | -0.197 (inactive) | -0.894 | -0.194 | -0.403 (inactive) | -1.05 | -1.41 (inactive) | -0.519 (inactive) | -1.72 (inactive) | -0.131 (inactive) | -0.0369 (inactive) | -0.0316 (inactive) | -0.89 (inactive) | -0.94 | 0.134 |
| Cc1ccccc1C(O)C1C=CC2C(=O)NC(=O)C2N1Nc1ccc(Cl)cc1Cl (stereo not given) | -0.235 | -0.636 | -0.245 | -2.93 | -1.58 | -2.8 | -0.879 (inactive) | -0.153 | 0.106 | -0.8 (inactive) | -2.17 | -9.05 (active) | -1.03 (inactive) | 0.107 (inactive) | 1.15 (inactive) | 0.251 (inactive) | -0.511 (inactive) | -0.963 (inactive) | -1.25 | 2.02 |
| COc1cccc(/C=C(\C#N)C(=O)Nc2c(C)n(C)n(-c3ccccc3)c2=O)c1 | 2.14 | 1.12 | 1.01 | -0.485 | 0.101 | 0.778 | 0.159 (inactive) | 0.505 | -0.535 | -0.589 (inactive) | 0.665 | -1.81 (inactive) | -1.82 (inactive) | -1.14 (inactive) | 0.792 (inactive) | -0.6 (inactive) | 0.575 (inactive) | 1.15 (inactive) | 0.191 | 0.0775 |
| COc1ccc([Si](C)(C)[C@H]2[C@H](CCO)O[C@@]3(C(=O)N(Cc4ccccc4)c4ccc(N5CCOC5=O)cc43)[C@@H]2C)cc1 | -0.119 | -0.325 | -2.09 | -2.13 | -3.4 | -0.203 | 0.69 (inactive) | -1.11 | -1.68 | -1.94 (inactive) | -1.27 | 1.12 (inactive) | -3.35 (inactive) | 0.0738 (inactive) | 2.41 (inactive) | 4.25 (inactive) | 0.895 (inactive) | 0.0981 (inactive) | -2.64 | -0.135 |
| COCCOC(=O)N1C(=O)[C@@]2(c3cc(C#CC4=CCCCC4)ccc31)[C@H](C(=O)N1CCCCCCC1)[C@H]1C(=O)O[C@H](c3ccccc3)[C@H](c3ccccc3)N1[C@@H]2c1ccc(OCCO)cc1 | 0.382 | 1.74 | -0.214 | -0.774 | -0.779 | 0.225 | -3.07 (inactive) | -0.674 | -1.14 | -0.223 (inactive) | 0.111 | -0.145 (inactive) | -0.341 (inactive) | -1.9 (inactive) | 2.26 (inactive) | 1.16 (inactive) | -0.427 (inactive) | -0.311 (inactive) | 0.169 | 0.144 |
| CC(C)[C@H]1NC(=O)[C@@]23C(=O)N[C@@H](Cc4ccccc4)C2[C@H](C)[C@@]2(C)O[C@H]2C3/C=C/CCC/C=C/CNC(=O)[C@H](Cc2ccccc2)NC1=O (stereo not given in full) | -0.315 | 0.532 | 0.304 | -0.837 | -1.6 | 1.18 | -0.499 (inactive) | -0.157 | 1.84 | -1.25 (inactive) | -1.15 | -1.76 (inactive) | -0.457 (inactive) | 0.112 (inactive) | -0.471 (inactive) | -0.201 (inactive) | -0.297 (inactive) | -0.786 (inactive) | 0.0125 | -0.039 |
| COC(=O)[C@@]1(Cc2ccccc2)[C@H]2c3cc(C(=O)N4CCCC4)n(CCSCCO)c3C[C@H]2CN1C(=O)c1ccccc1 | -0.52 | 0.629 | 0.422 | -0.451 | -0.874 | 0.59 | -1.19 (inactive) | 0.26 | 0.0172 | -0.845 (inactive) | -1.19 | 0.712 (inactive) | -1.63 (inactive) | -0.337 (inactive) | 0.824 (inactive) | 0.53 (inactive) | -1.01 (inactive) | -0.853 (inactive) | -1.68 | 0.361 |
| C[C@]1(C(=O)NCC(F)(F)F)c2ccccc2C(=O)N(Cc2ccccc2)[C@H]1c1ccc(CO)cc1 | -0.431 | -0.2 | 0.57 | -0.503 | 0.514 | 1.97 | 0.113 (inactive) | 0.824 | -1.07 | 0.0906 (inactive) | -0.398 | 0.0742 (inactive) | 0.525 (inactive) | 0.721 (inactive) | -0.0807 (inactive) | 0.433 (inactive) | 0.242 (inactive) | 0.824 (inactive) | 0.937 | -0.102 |
| C=C(C)[C@@H]1CC=C(C(O)C2C=CC3C(=O)N(c4ccccc4)C(=O)C3N2Nc2ccc(C#N)cc2)CC1 (stereo not given in full) | -0.391 | -0.575 | 0.166 | -0.331 | 0.0001 | -2.47 | -2.61 (inactive) | -0.671 | -0.641 | -0.31 (inactive) | -1.12 | -0.111 (inactive) | -0.591 (inactive) | 0.0143 (inactive) | 1.8 (inactive) | 0.556 (inactive) | -0.688 (inactive) | -0.906 (inactive) | 0.0852 | 0.169 |
